Reference: PubChem BioAssay (NCI)
About 83,000 compounds went through this panel and 20% of them were active in at least one assay; those are over-represented in the sample as a whole.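 48-hour exposure, single concentration, 96-well plates; percent growth endpoint where 0 means no net growth. Active: below 10.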 Unmarked numbers belong to inactive results. The source made the active and inactive calls.

test system: ACHN renal; test: NCI-60 one-dose screen, 48 h (100 = growth as untreated, 0 = no growth, -100 = all killed); settings: 10 µM unless noted

| SMILES | growth |
| --- | --- |
| CCCCCCCC/C=C\CCCCCCCCOc1ccccc1CCOP(=O)(O)OCC[N+](C)(C)C | 80.6% |
| CCN1C(=S)N(CC)C2Nn3c(s/c(=C4\C(=O)N(C)c5ccccc54)c3=O)=NC21 (stereo not drawn) | 52.5% |
| O=C(CNC(=O)c1cccc2ccccc12)Nc1ccccc1Oc1ccccc1 | 29.9% |
| CN(C)C/C=C/C(=O)Nc1cc2c(Nc3ccc(F)c(Cl)c3F)ncnc2cc1OCCOC(F)F | -7.73% (active) |
| CC(C)C(C(=O)CCN(C)C)c1ccc(Cl)cc1 (stereo not drawn) | 101% |
| CCN1C(=O)/C(=c2\sc3n(c2=O)C2C(NN=3)N(CC)C(=S)N2CC)c2ccccc21 (stereo not drawn) | 100% |
| ClC1=C(Cl)C(Cl)=C(Cl)C1=Cc1ccc(Cl)cc1Cl | -75.7% (active) |
| CC(C)CCC[C@@H](C)[C@H]1CC[C@H]2[C@@H]3CC[C@H]4C/C(=N/O)CC[C@]4(C)[C@H]3CC[C@]12C | 110% |
| COc1ccc(/C=c2\sc3n(c2=O)C2C(NN=3)N(C)C(=O)N2C)cc1 (stereo not drawn) | 45% |
| COc1ccc(OC)c(/C=C2\Oc3cc(OCCN4CCCC4)ccc3C2=O)c1 | 92.7% |
| CCCCCC/C=C\CCCCCCCCOc1ccc(CCOP(=O)(O)OCC[N+](C)(C)C)cc1 | 91.7% |
| CCN1C(=O)N(CC)C2C1NN=c1s/c(=C3\C(=O)N(C4CCCC4)c4ccccc43)c(=O)n12 (stereo not drawn) | 31.9% |
| CN(C)c1nc(N)c(N=O)c(N)n1 | 109% |
| C/C(=N\NC(=O)CC#N)c1cc2cc(Cl)ccc2o1 | 96.1% |
| COc1cc(C2CC(c3c(C)[n+]([O-])c4ccccc4[n+]3[O-])=NN2)cc(OC)c1OC (stereo not drawn) | 103% |
| COc1ccc(NC(=S)/N=c2\oc3c(OC)cccc3cc2-c2cc3ccccc3[nH]2)cc1 | 44.8% |
| COc1cc(/C=C/C(=O)c2ccccc2O)ccc1OCCCOc1cc2c(cc1OC)C(=O)N1CCC[C@H]1C=N2 | -13.8% (active) |
| O=C1CCC/C=C\C[C@H]2C=CC(=O)/C2=C/C[C@H](C/C=C\CC(F)(F)F)O1 | -84.8% (active) |
| CC(C)(C)c1cc(-c2nc3ccc(N4CCN(CCO)CC4)cc3[nH]2)cc(C(C)(C)C)c1O | 89.2% |
| C=C1C(=O)O[C@H]2[C@H]1CC/C(Cn1cc(-c3ccsc3)nn1)=C\CC[C@@]1(C)O[C@@H]21 | -90.5% (active) |

| SMILES | growth |
| --- | --- |
| C#CCN1C(=O)/C(=c2\sc3n(c2=O)C2C(NN=3)N(CC)C(=O)N2CC)c2ccccc21 (stereo not drawn) | 19.8% |
| COc1cccc2cc(-c3cc4ccccc4[nH]3)/c(=N/C(=S)Nc3ccccc3)oc12 | 41.2% |
| Cc1ccc(S(=O)(=O)OCC(=O)Nc2ccc(C(=O)O)c(O)c2)cc1 | 102% |
| CCCCCCCCCN1C(=O)/C(=c2\sc3n(c2=O)C2C(NN=3)N(CC)C(=O)N2CC)c2ccccc21 (stereo not drawn) | 59% |
| Cc1oc2nc[nH]c(=O)c2c1C(=O)/C=C/c1ccc(Cl)cc1Cl | 66.4% |
| C#CCN1C(=O)/C(=c2\sc3n(c2=O)NC2C(N=3)N(CC)C(=O)N2CC)c2ccccc21 (stereo not drawn) | 54.4% |
| CCN(Cc1ccc(CN(CC)C(=O)C(Cl)(Cl)Cl)cc1)C(=O)C(Cl)(Cl)Cl | 91.1% |
| COc1cc(C(=O)N2CCN(C(=O)c3ccco3)CC2)c(N)cc1OCc1ccccc1 | 99.6% |
| CCN1C(=O)N(CC)C2Nn3c(s/c(=C\c4cccc(F)c4)c3=O)=NC21 (stereo not drawn) | 66.7% |
| COc1ccc(NC(=O)/N=c2\oc3c(OC)cccc3cc2-c2cc3ccccc3[nH]2)cc1 | 34.9% |
| O=c1[nH]c(CN2CCN(c3ccccc3F)CC2)nc2sc3c(c12)CCC3 | 113% |
| O=C(CSc1nc(-c2ccc(Cl)cc2)cn1-c1ccc(Cl)cc1)c1ccc(Br)cc1 | 22.4% |
| CCCCNc1nnc(-c2cc(-c3cc4ccccc4o3)nn2-c2ccccc2)o1 | 85.9% |
| COc1cc2oc(-c3cccc(NC(=O)Nc4ccc5c(c4)OCO5)c3)cc(=O)c2c(OC)c1OC | 47.1% |
| CCN1C(=O)N(CC)C2Nn3c(s/c(=C4\C(=O)N(C5CCCC5)c5ccccc54)c3=O)=NC21 (stereo not drawn) | 59.2% |
| NC(N)=NC(N)=Nc1ccccc1-c1ccccc1 | 106% |
| C=CC(=O)N[C@H](/C=C/C(=O)OCC)Cc1ccc(-c2cc(Cl)cc(Cl)c2)cc1 | 90.1% |
| CCN1C(=O)N(CC)C2C1NN=c1s/c(=C\c3ccccn3)c(=O)n12 (stereo not drawn) | 43.4% |
| C/C1=C\CCC2(C)OC2CC2CCC(C)(O)C(CC1)C2(C)C (stereo not drawn) | 92.5% |

test system: CAKI-1 renal; test: as above; settings: 10 µM unless noted

| SMILES | growth |
| --- | --- |
| CCCCCCCC/C=C\CCCCCCCCOc1ccccc1CCOP(=O)(O)OCC[N+](C)(C)C | 26.9% |
| CCN1C(=S)N(CC)C2Nn3c(s/c(=C4\C(=O)N(C)c5ccccc54)c3=O)=NC21 (stereo not drawn) | 30.8% |
| O=C(CNC(=O)c1cccc2ccccc12)Nc1ccccc1Oc1ccccc1 | 31.6% |
| CN(C)C/C=C/C(=O)Nc1cc2c(Nc3ccc(F)c(Cl)c3F)ncnc2cc1OCCOC(F)F | -15.3% (active) |
| CC(C)C(C(=O)CCN(C)C)c1ccc(Cl)cc1 (stereo not drawn) | 102% |
| CCN1C(=O)/C(=c2\sc3n(c2=O)C2C(NN=3)N(CC)C(=S)N2CC)c2ccccc21 (stereo not drawn) | 76% |
| ClC1=C(Cl)C(Cl)=C(Cl)C1=Cc1ccc(Cl)cc1Cl | -41.2% (active) |
| CC(C)CCC[C@@H](C)[C@H]1CC[C@H]2[C@@H]3CC[C@H]4C/C(=N/O)CC[C@]4(C)[C@H]3CC[C@]12C | 96.7% |
| COc1ccc(/C=c2\sc3n(c2=O)C2C(NN=3)N(C)C(=O)N2C)cc1 (stereo not drawn) | 31.5% |
| COc1ccc(OC)c(/C=C2\Oc3cc(OCCN4CCCC4)ccc3C2=O)c1 | 79.7% |
| CCCCCC/C=C\CCCCCCCCOc1ccc(CCOP(=O)(O)OCC[N+](C)(C)C)cc1 | 36.9% |
| CCN1C(=O)N(CC)C2C1NN=c1s/c(=C3\C(=O)N(C4CCCC4)c4ccccc43)c(=O)n12 (stereo not drawn) | 32.1% |
| CN(C)c1nc(N)c(N=O)c(N)n1 | 103% |
| C/C(=N\NC(=O)CC#N)c1cc2cc(Cl)ccc2o1 | 89.2% |
| COc1cc(C2CC(c3c(C)[n+]([O-])c4ccccc4[n+]3[O-])=NN2)cc(OC)c1OC (stereo not drawn) | 106% |
| COc1ccc(NC(=S)/N=c2\oc3c(OC)cccc3cc2-c2cc3ccccc3[nH]2)cc1 | 28.3% |
| COc1cc(/C=C/C(=O)c2ccccc2O)ccc1OCCCOc1cc2c(cc1OC)C(=O)N1CCC[C@H]1C=N2 | -35.3% (active) |
| O=C1CCC/C=C\C[C@H]2C=CC(=O)/C2=C/C[C@H](C/C=C\CC(F)(F)F)O1 | 16% |
| CC(C)(C)c1cc(-c2nc3ccc(N4CCN(CCO)CC4)cc3[nH]2)cc(C(C)(C)C)c1O | 63.2% |
| C=C1C(=O)O[C@H]2[C@H]1CC/C(Cn1cc(-c3ccsc3)nn1)=C\CC[C@@]1(C)O[C@@H]21 | -53.5% (active) |

| SMILES | growth |
| --- | --- |
| C#CCN1C(=O)/C(=c2\sc3n(c2=O)C2C(NN=3)N(CC)C(=O)N2CC)c2ccccc21 (stereo not drawn) | 23.5% |
| COc1cccc2cc(-c3cc4ccccc4[nH]3)/c(=N/C(=S)Nc3ccccc3)oc12 | 41% |
| Cc1ccc(S(=O)(=O)OCC(=O)Nc2ccc(C(=O)O)c(O)c2)cc1 | 102% |
| CCCCCCCCCN1C(=O)/C(=c2\sc3n(c2=O)C2C(NN=3)N(CC)C(=O)N2CC)c2ccccc21 (stereo not drawn) | 34.8% |
| Cc1oc2nc[nH]c(=O)c2c1C(=O)/C=C/c1ccc(Cl)cc1Cl | 46.1% |
| C#CCN1C(=O)/C(=c2\sc3n(c2=O)NC2C(N=3)N(CC)C(=O)N2CC)c2ccccc21 (stereo not drawn) | 30.1% |
| CCN(Cc1ccc(CN(CC)C(=O)C(Cl)(Cl)Cl)cc1)C(=O)C(Cl)(Cl)Cl | 72% |
| COc1cc(C(=O)N2CCN(C(=O)c3ccco3)CC2)c(N)cc1OCc1ccccc1 | 105% |
| CCN1C(=O)N(CC)C2Nn3c(s/c(=C\c4cccc(F)c4)c3=O)=NC21 (stereo not drawn) | 48.9% |
| COc1ccc(NC(=O)/N=c2\oc3c(OC)cccc3cc2-c2cc3ccccc3[nH]2)cc1 | 49% |
| O=c1[nH]c(CN2CCN(c3ccccc3F)CC2)nc2sc3c(c12)CCC3 | 122% |
| O=C(CSc1nc(-c2ccc(Cl)cc2)cn1-c1ccc(Cl)cc1)c1ccc(Br)cc1 | 78.7% |
| CCCCNc1nnc(-c2cc(-c3cc4ccccc4o3)nn2-c2ccccc2)o1 | 97.4% |
| COc1cc2oc(-c3cccc(NC(=O)Nc4ccc5c(c4)OCO5)c3)cc(=O)c2c(OC)c1OC | 48.6% |
| CCN1C(=O)N(CC)C2Nn3c(s/c(=C4\C(=O)N(C5CCCC5)c5ccccc54)c3=O)=NC21 (stereo not drawn) | 32.6% |
| NC(N)=NC(N)=Nc1ccccc1-c1ccccc1 | 89.8% |
| C=CC(=O)N[C@H](/C=C/C(=O)OCC)Cc1ccc(-c2cc(Cl)cc(Cl)c2)cc1 | 79.4% |
| CCN1C(=O)N(CC)C2C1NN=c1s/c(=C\c3ccccn3)c(=O)n12 (stereo not drawn) | 30.2% |
| C/C1=C\CCC2(C)OC2CC2CCC(C)(O)C(CC1)C2(C)C (stereo not drawn) | 87.7% |
